Source: PubChem BioAssay AID1347165 (National Center for Advancing Translational Sciences (NCATS), 2019)
Out of some 220,000 compounds screened, about 5,700 (2.6%) were called active. Not shown: some 18% with an inconclusive outcome. Calls follow the shape of the dose curve; as a rule, active = well fitted inhibition curve with a large enough effect; inconclusive = small, poorly fitted or top-dose-only effect; inactive = no such curve, though single readings can be large or run the other way. Shown is part of a subset that was picked to be rich in actives. A call without a number means that no potency is given here.

Each compound was assayed against Lysine-specific demethylase 5B (Homo sapiens) (UniProt Q9UGL1) (assay: Primary screen for KDM5B Histone Demethylases FDH-coupled qHTS). Settings: FDH-coupled NADH fluorescence (FDH is formaldehyde dehydrogenase); series mostly up to 57.7 µM.
Lysine-specific demethylase 5B (Homo sapiens), sequence (Q9UGL1 whole entry, looked up): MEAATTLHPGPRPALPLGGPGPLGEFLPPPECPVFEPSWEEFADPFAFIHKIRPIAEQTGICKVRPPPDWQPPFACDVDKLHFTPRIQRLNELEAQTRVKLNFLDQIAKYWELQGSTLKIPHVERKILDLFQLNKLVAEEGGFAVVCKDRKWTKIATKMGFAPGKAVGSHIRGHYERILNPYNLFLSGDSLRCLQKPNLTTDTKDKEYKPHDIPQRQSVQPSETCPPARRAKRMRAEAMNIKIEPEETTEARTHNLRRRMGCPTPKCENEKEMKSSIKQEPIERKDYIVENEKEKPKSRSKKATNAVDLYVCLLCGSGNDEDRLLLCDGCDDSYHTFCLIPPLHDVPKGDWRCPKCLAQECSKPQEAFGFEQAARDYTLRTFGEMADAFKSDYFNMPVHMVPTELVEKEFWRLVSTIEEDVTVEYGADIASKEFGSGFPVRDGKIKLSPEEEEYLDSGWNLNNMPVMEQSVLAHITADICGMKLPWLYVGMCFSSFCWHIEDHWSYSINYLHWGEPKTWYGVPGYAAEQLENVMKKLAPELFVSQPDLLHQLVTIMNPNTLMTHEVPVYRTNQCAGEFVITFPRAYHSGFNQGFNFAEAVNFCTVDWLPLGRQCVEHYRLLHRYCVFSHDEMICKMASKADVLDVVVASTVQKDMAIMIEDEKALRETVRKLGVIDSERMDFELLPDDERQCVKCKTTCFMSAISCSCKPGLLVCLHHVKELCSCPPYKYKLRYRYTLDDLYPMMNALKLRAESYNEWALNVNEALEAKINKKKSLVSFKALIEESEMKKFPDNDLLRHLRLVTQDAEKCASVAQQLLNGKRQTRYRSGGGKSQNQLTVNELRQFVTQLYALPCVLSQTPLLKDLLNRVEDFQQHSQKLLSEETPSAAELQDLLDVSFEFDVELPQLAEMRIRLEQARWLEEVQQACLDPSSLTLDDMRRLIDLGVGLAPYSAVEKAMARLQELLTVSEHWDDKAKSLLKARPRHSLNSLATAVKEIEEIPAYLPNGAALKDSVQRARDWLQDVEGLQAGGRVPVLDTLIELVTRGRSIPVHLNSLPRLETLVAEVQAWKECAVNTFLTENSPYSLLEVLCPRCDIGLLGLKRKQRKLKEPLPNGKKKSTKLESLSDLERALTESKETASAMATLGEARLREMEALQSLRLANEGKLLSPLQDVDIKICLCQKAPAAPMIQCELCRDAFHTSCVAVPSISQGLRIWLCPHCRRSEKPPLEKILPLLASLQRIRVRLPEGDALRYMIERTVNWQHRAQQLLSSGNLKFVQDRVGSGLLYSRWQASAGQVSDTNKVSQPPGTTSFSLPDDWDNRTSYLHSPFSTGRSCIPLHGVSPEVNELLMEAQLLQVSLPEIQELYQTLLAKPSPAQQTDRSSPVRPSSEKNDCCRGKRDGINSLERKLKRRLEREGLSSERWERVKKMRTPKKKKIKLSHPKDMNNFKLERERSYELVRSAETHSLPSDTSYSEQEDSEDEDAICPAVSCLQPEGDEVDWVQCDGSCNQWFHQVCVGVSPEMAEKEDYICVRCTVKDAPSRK
Excerpt: Assay Submitter (PI): Qin Yan, Ph.D. (Yale University) and Xiaodong Cheng, Ph.D. (MD Anderson) This project was funded as part of the NCI NEXT Program and Chemical Biology Consortium (CBC) The histone demethylases, KDM5A and KDM5B catalyze the demethylation of lysine 4 on histone H3 (H3K4me3/2). They are overexpressed in a variety of cancers and have been implicated in cancer cell growth, metastasis, drug resistance, and tumor growth. KDM5A is amplified and overexpressed in breast and gastric cancer; and is translocated in leukemia. While KDM5B is highly expressed in human mammary tumors and breast cancer cell lines, but not in normal adult breast tissue. Moreover, knockdown of KDM5B leads to upregulation of tumor suppressor genes, including BRCA1. The goal of this project is to employ qHTS to identify selective small molecule inhibitors of KDM5A/B demethylase activity to better understand the role of KDM5 in cancer and to develop novel therapies. We employed an FDH-coupled assay previously reported by Sakurai et al. to monitor in vitro KDM5 demethylase activity. Compounds showing dose response inhibition are re-acquired, validated, and tested for non-specific interference with the formaldehyde dehydrogenase (FDH) counterscreen. True inhibitors are validated using an AlphaLisa secondary screen, which employs an H3K4(me2-1)-specific antibody to monitor demethylation of a biotin-tagged H3K4(me3) peptide substrate. Inhibitors are profiled against KDM4A and KDM6A AlphaLisa counterscreens to determine level of demethylase specificity; and against the TruHits counterscreen to eliminate non-specific inhibitory activity on the AlphaLISA detection method. Selective inhibitors identified from the primary and secondary screening are tested in cells using immunofluorescence to monitor global H3K4 tri-methylation as a measure of KDM5A/B inhibition. Early Translation Branch (ETB) National Center for Advancing Translational Sciences (NCATS), Rockville, MD National Institute of Health (NIH), Bethesda, Maryland [1] Sakurai, M et al. A miniaturized screen for inhibitors of Jumonji histone demethylases. Mol Biosyst. 2010 Feb;6(2):357-64. doi: 10.1039/b912993f. Epub 2009 Oct 8.
Materials: 1536-well Black, solid bottom, medium binding assay plate is purchased from Greiner Bio-one. The enzymes (KDM5B) and substrate (H3K4me3/2) are provided by the principal investigators. The buffer for this assay is composed of 50mM HEPES at pH 7.5 with 0.01% Tween-20. FDH coupled Demethylase qHTS protocol: Three microliter enzyme mix (buffer + 200nM KDM5BDeltaAP final concentration) is dispensed into the assay plate using the BioRAPTR Flying Reagent Dispenser (FRD; […]). Compound (at various final concentration) and control solution is pin transferred to the assay plate using the Kalypsys 1536-pin tool apparatus. The assay plate is incubated for 10 min at room temperature followed by addition of 1uL substrate mix (buffer + 100uM ascorbic acid, 50uM ferrous ammonium sulfate, 12.5uM H3K4Me3, 25uM a-ketoglutarate, 0.25 mM NAD+, 0.25 U/mL formaldehyde dehydrogenase using the FRD yielding a total reaction volume of 4 uL. Initial fluorescence (Read1) is detected using the PerkinElmer ViewLux plate reader equipped with 340 nm excitation and 450 nm emission filters. The final fluorescence (Read2) signal is obtained after 30 min of room temperature incubation. Delta RFU is calculated (Read2 - Read1) and is used to generated dose response curves.
Also: nearly all actives have a fitted effect of over 70% in size.
Potency is read from the fitted curve at half-maximal effect.

**Q.** How did the Potency turn out when `CC(C)CN[C@H]1[C@H](O)[C@H](O)C[C@@H]1c1ccc(N2CCOCC2)nc1` was run?
**A.** 35.5 µM (active)

**Q.** `COc1ccc(CC(=O)NC[C@@H]2C=C(C)[C@H](Cc3nc4ccncc4[nH]3)C[C@H]2C(C)C)cc1` was tested. Which Potency did it give?
**A.** inactive

**Q.** `Cc1noc(-c2cccc(OC3CN(C(=O)NCCc4ccccc4)C3)c2)n1` was tested. Which Potency did it give?
**A.** inactive

**Q.** `O=C(OC1CCOC1=O)c1ccccc1SC1CCOC1=O` (stereo not drawn) was tested. Which Potency did it give?
**A.** inactive

**Q.** For `COc1ccc(-c2noc(-c3cccn3CC(=O)Nc3cc(Cl)ccc3OC)n2)cc1F`, which Potency is on record?
**A.** inactive

**Q.** Which Potency does the source give for `CN(CC(=O)Nc1ccc2c(c1)OC1(CCCCC1)O2)Cc1cccs1` here?
**A.** inactive

**Q.** For `Cc1ccccc1NC(=O)CN1C(=O)C(C)(C)c2ccccc21`, which Potency is on record?
**A.** inactive

**Q.** How did the Potency turn out when `C=CCN(CC=C)S(=O)(=O)c1cccc2nsnc12` was run?
**A.** inactive

**Q.** Which Potency does the source give for `CC(CNC(=O)c1cc2ccccc2[nH]1)c1ccccc1` (stereo not drawn) here?
**A.** inactive

**Q.** How did the Potency turn out when `Cc1cc(CNC(=O)c2ccc(-c3ccccc3Cl)o2)n(C)n1` was run?
**A.** 20 µM (active)

**Q.** For `Cc1nn2c(c1-c1ccccc1N1CCCC1)N(C(=O)c1ccn(C)n1)CCC2`, which Potency is on record?
**A.** 7.94 µM (active)

**Q.** Which Potency does the source give for `CCn1c(=O)c2ccccc2n(CC(=O)Nc2ccccc2C(F)(F)F)c1=O` here?
**A.** inactive

**Q.** Which Potency does the source give for `COc1ccc(CNC(=O)c2cc3n(n2)CC(c2ccc4c(c2)OCO4)OC3)c(OC)c1` (stereo not drawn) here?
**A.** 31.6 µM (active)

**Q.** For `O=C(NC1CCCN(c2cc(-c3ccccc3)[nH]n2)C1)c1cccc(Cl)c1` (stereo not drawn), which Potency is on record?
**A.** inactive

**Q.** Which Potency does the source give for `CN1[C@@H](CCC(=O)N2CCN(c3ccccc3)CC2)CNC(=O)[C@H]2NCC[C@H]21` here?
**A.** inactive

**Q.** `Fc1ccc(Nc2nc(-c3ccccc3F)no2)cc1` was tested. Which Potency did it give?
**A.** inactive

**Q.** How did the Potency turn out when `Cc1nnc([C@H]2CCN(Cc3ccc(F)cc3)C2)o1` was run?
**A.** inactive

**Q.** With `CSCC[C@H](NC(=O)CSc1cc(Cl)ccc1Cl)c1nc2ccccc2[nH]1` as the compound, how does the Potency read?
**A.** inactive

**Q.** Which Potency does the source give for `CCC(C(=O)Nc1ccc2c(c1)CN(Cc1cc(F)cc(F)c1)C(=O)CO2)c1ccccc1` (stereo not drawn) here?
**A.** inactive

**Q.** Which Potency does the source give for `CC(=O)c1ccc(N2CCN(C(=O)CCNC(=O)Cn3ccc4ccccc4c3=O)CC2)cc1` here?
**A.** inactive

**Q.** How did the Potency turn out when `O=C(NCc1cccnc1)c1ccc2c(c1)n(Cc1ccc(F)cc1)c(=O)c1ccnn12` was run?
**A.** 25.1 µM (active)

**Q.** `Cc1nn(CC(=O)O)c(=O)c2nc(C(C)C)sc12` was tested. Which Potency did it give?
**A.** inactive

**Q.** Which Potency does the source give for `O=C(CSc1nnc2ccc(-c3ccncc3)nn12)N1CCCCC1` here?
**A.** inactive

**Q.** Which Potency does the source give for `COCCNC(=S)NC1CC(C)(C)NC(C)(C)C1` here?
**A.** inactive

**Q.** `CC(C)(C)C(=O)N1CC[C@@H](CC(=O)O)[C@@H](CCN2CCN(c3cccc(C(F)(F)F)c3)CC2)C1` was tested. Which Potency did it give?
**A.** inactive

**Q.** Which Potency does the source give for `O=C(NCc1ccccn1)C1c2ccccc2C(=O)N(C2CCCC2)C12CCCC2` (stereo not drawn) here?
**A.** inactive

**Q.** How did the Potency turn out when `Cc1nnc(CSc2nnc(Nc3cccc(C)c3C)s2)o1` was run?
**A.** inactive

**Q.** For `CCn1cnnc1CC1CCN(C(=O)c2cc(-c3ccc(F)cc3)nc3ccccc23)CC1`, which Potency is on record?
**A.** 22.4 µM (active)

**Q.** With `CCCOCCCNC(=O)c1c(C)noc1-c1cc(OC)c(OC)c(OC)c1` as the compound, how does the Potency read?
**A.** 28.2 µM (active)

**Q.** For `O=C(NC1CCN(c2nc3ncccc3o2)CC1)c1ccc(Cl)nc1`, which Potency is on record?
**A.** 25.1 µM (active)

**Q.** How did the Potency turn out when `O=C(NNC(=O)C1CCC1)c1ccccc1` was run?
**A.** inactive

**Q.** Which Potency does the source give for `O=C(NCc1nnc2n1C(C(=O)NC1CC1)CC2)c1ccncc1` (stereo not drawn) here?
**A.** inactive

**Q.** Which Potency does the source give for `CC1=C[C@@H](CNC(=O)C2CCCCC2)[C@H](C(C)C)C[C@H]1Cc1nc2ccc(F)cc2[nH]1` here?
**A.** inactive

**Q.** For `O=C(c1cccc(C(F)(F)F)c1)N1CCC2(CC1)CC(O)CCO2` (stereo not drawn), which Potency is on record?
**A.** inactive

**Q.** Which Potency does the source give for `O=C(NCc1ccc(Cl)cc1)c1cccn2nccc12` here?
**A.** 35.5 µM (active)

**Q.** Which Potency does the source give for `O=c1cc(-c2cccnc2)oc2c(-c3ccccc3O)nccc12` here?
**A.** inactive

**Q.** How did the Potency turn out when `CCCn1nc(C(=O)Nc2sc3c(c2C(N)=O)CCC3)c2ccccc2c1=O` was run?
**A.** inactive

**Q.** Which Potency does the source give for `CN(C(=O)Cn1nc(Cc2cccnc2)c2ccccc2c1=O)c1ccccc1Cl` here?
**A.** inactive

**Q.** `Cc1ccc(-c2nnc3ccc(-c4ccoc4)nn23)nc1` was tested. Which Potency did it give?
**A.** 31.6 µM (active)

**Q.** `COc1ccc(CCC(=O)N2C[C@@H](Oc3ccccc3)C[C@H]2C(=O)N2CCOCC2)cc1` was tested. Which Potency did it give?
**A.** inactive

**Q.** `Cc1oc(-c2cccs2)nc1CC(=O)N1CCC2(CC1)NC(=O)NC2=O` was tested. Which Potency did it give?
**A.** inactive

**Q.** How did the Potency turn out when `COCc1cc(=O)n(CC(=O)NCc2ccc(C)cc2)c(N2CCOCC2)n1` was run?
**A.** inactive

**Q.** For `CC(=O)N[C@H]1CN(c2cncc(C(=O)N3CCCC3)n2)C[C@@H]1C1CC1`, which Potency is on record?
**A.** 28.2 µM (active)

**Q.** How did the Potency turn out when `Nc1nc2ccc([N+](=O)[O-])cc2[n+]([O-])n1` was run?
**A.** inactive

**Q.** How did the Potency turn out when `Fc1ccc(-c2ccnc3nc(C4CCC4)nn23)cc1` was run?
**A.** 31.6 µM (active)

**Q.** For `CC(Oc1ccc(Cl)cc1)c1nc(-c2ccc(Cl)cc2)no1` (stereo not drawn), which Potency is on record?
**A.** inactive

**Q.** With `C#Cc1cccc(NS(=O)(=O)c2ccc(OC)c3ncccc23)c1` as the compound, how does the Potency read?
**A.** inactive

**Q.** How did the Potency turn out when `Cc1ccc(OCC(O)Cn2cnc3sccc3c2=O)c(C)c1` (stereo not drawn) was run?
**A.** inactive

**Q.** How did the Potency turn out when `CC1CCCN(CC(=O)Nc2cc(Cl)ccc2Oc2ccccc2)C1` (stereo not drawn) was run?
**A.** inactive

**Q.** Which Potency does the source give for `COCc1nc2nccc(-c3ccccc3)n2n1` here?
**A.** 31.6 µM (active)

**Q.** With `O=C(Nc1ccccc1Cc1ccccc1)c1cccc[n+]1[O-]` as the compound, how does the Potency read?
**A.** inactive

**Q.** For `N#Cc1cccc(Cn2c(=O)c3c(ncn3C3CCCC3)n(Cc3ccccc3)c2=O)c1`, which Potency is on record?
**A.** inactive

**Q.** Which Potency does the source give for `CCC(C)c1ccc(-n2c(SCC(=O)N3CCC3)nc3ccccc3c2=O)cc1` (stereo not drawn) here?
**A.** inactive

**Q.** For `Oc1ccccc1CN1C[C@H](O)C[C@H]1c1nc(Cc2ccc(F)cc2Cl)no1`, which Potency is on record?
**A.** inactive

**Q.** How did the Potency turn out when `Clc1ccc2[nH]c3c(c2c1)CCCC3` was run?
**A.** inactive

**Q.** Which Potency does the source give for `Cc1ncc(CO)c2cc(-c3nc(-c4ccccc4F)no3)c(=O)oc12` here?
**A.** inactive

**Q.** For `Cc1c(-c2ccccc2)oc2c(C(=O)N3CCN(C(=O)c4ccccc4)CC3)cccc2c1=O`, which Potency is on record?
**A.** inactive

**Q.** `Cc1ccc(OCc2nc(C3CCN(C(=O)CCc4nc5ccc(Cl)cc5[nH]4)CC3)no2)cc1` was tested. Which Potency did it give?
**A.** inactive

**Q.** How did the Potency turn out when `Cc1ccc(CNC(=O)Cn2c(=O)ccc3cc(S(=O)(=O)N4CCC(C)CC4)ccc32)o1` was run?
**A.** inactive

**Q.** `COCc1noc(-c2ccc(NCCN3CCNC3=O)nc2)n1` was tested. Which Potency did it give?
**A.** inactive

**Q.** Which Potency does the source give for `CCNC(=O)[C@@H]1CCCN1[C@@H](C(=O)NC)c1ccccc1OC` here?
**A.** inactive

**Q.** Which Potency does the source give for `CC(C)C(=O)N1CC(=O)Nc2ccc(F)cc2C1c1ccc(F)cc1` (stereo not drawn) here?
**A.** inactive

**Q.** For `Cn1cc(S(=O)(=O)N2CCC(C(=O)Nc3ccc(OC(F)F)c(Cl)c3)CC2)cc1C(N)=O`, which Potency is on record?
**A.** inactive
